# Experimental data as given in PubChem BioAssay (Tox21).
# Inconclusive results are not listed. Entries that show only a call come without a potency. Calls of active or inactive are those of the source. The call rests on the fitted dose curve; in most records, active means well fitted inhibition curve with a large enough effect in the signal ratio in the repeat runs (not every such curve was filed as active); inconclusive means weak or mixed curves, or effect the other way; inactive means no such curve, though single readings can be large or run the other way; the % refers to the signal ratio.
# Molecular target: Peroxisome proliferator-activated receptor delta (Homo sapiens) (UniProt Q03181)
# Experiment: qHTS assay to identify small molecule antagonists of the peroxisome proliferator-activated receptor delta (PPARd) signaling pathway (AID 743215);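 further: cells stimulated with agonist L165041 at 300 nM final during compound exposure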
# Conditions: HEK293H PPARd-UAS-bla, beta-lactamase FRET ratio, antagonist, 17 h; series mostly up to 62 µM
# Source text: U.S. Tox21 Program National Center for Advancing Translational Sciences [NCATS] NIH Chemical Genomics Center [NCGC] U.S. Environmental Protection Agency [EPA] National Institutes of Environmental Health Sciences [NIEHS] National Toxicology Program [NTP] U.S. Food and Drug Administration [FDA] Tox21 Assay Overview: The peroxisome proliferator-activated receptors (PPARs) are lipid-activated transcription factors of the nuclear receptor superfamily with three distinct subtypes namely PPAR alpha, PPAR delta (PPARd) and PPAR gamma. All these subtypes heterodimerizes with Retinoid X receptor (RXR) and have different physiological functions. […] To identify the compounds that inhibit PPAR-delta signaling, GeneBLAzer PPAR delta UAS-bla HEK293H cell line (Invitrogen, Carlsbad, CA, USA) containing a beta-lactamase reporter gene under the control of an Upstream Activator Sequence (UAS) was used to screen the Tox21 compound library.
# Tox21 Assay Protocol Summary: PPARd-bla cells were dispensed at 3000 cells/5uL/well in 1536-well black wall/clear bottom plates using a Multidrop Combi (Thermo Fisher Scientific, Waltham, MA) dispenser. After the assay plates were incubated at 37 C and 5% CO2 for 5 h, 23 nL of compounds dissolved in DMSO, positive controls or DMSO only was transferred to the assay plate by a Pintool station (Kalypsys, San Diego, CA), followed by addition of 1ul L165041 (300 nM, final concentration in the wells). The assay plates were incubated at 37 C for 17 h, and then 1 uL of LiveBLAzerTM B/G FRET substrate was added using a Bioraptr Flying Reagent Dispenser (FRD) workstation (Beckman Coulter, Indianapolis, IN, USA). The assay plates were incubated at room temperature for 2 h and fluorescence intensity was measured by an Envision plate reader (PerkinElmer, Shelton, CT).
# Sequence of Peroxisome proliferator-activated receptor delta (Homo sapiens) (Q03181 whole entry, looked up): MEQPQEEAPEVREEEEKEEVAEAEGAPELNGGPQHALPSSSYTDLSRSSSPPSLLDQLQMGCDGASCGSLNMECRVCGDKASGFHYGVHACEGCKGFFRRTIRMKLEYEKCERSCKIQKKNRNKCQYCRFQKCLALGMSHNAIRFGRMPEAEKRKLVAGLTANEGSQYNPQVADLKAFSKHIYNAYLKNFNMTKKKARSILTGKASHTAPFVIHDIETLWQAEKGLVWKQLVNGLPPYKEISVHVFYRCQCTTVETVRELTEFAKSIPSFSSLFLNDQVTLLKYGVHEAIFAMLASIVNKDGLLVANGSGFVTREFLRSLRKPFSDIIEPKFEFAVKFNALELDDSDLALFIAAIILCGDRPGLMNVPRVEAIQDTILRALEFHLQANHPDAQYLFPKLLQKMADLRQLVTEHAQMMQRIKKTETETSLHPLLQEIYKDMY
row,Compound,Potency
1,COCc1c(C(C)C)nc(C(C)C)c(/C=C/[C@@H](O)C[C@@H](O)CC(=O)O)c1-c1ccc(F)cc1,inactive
2,CC(CCc1ccc2c(c1)OCO2)NN (stereo not given),inactive
3,COC(OC)(C(=O)c1ccccc1)c1ccccc1,inactive
4,CC#N,inactive
5,Cc1ccc(/C=N/n2c(-c3ccccc3)csc2=S)cc1,inactive
6,CC1=C(C=O)C(C)(C)CCC1,inactive
7,O=c1[nH]c2ccc(S(=O)CCN3CCC(Cc4ccc(F)cc4)CC3)cc2o1 (stereo not given),inactive
8,Cc1nccn1-c1ccc(Sc2cccc(C3(C(N)=O)CCOCC3)c2)cc1,inactive
9,C1COCO1,inactive
10,CC(C)C(=O)O,inactive
11,O=C1NCCN1,inactive
12,CCCCC(=O)O[C@]1(C(=O)CO)CC[C@H]2[C@@H]3CCC4=CC(=O)CC[C@]4(C)[C@H]3[C@@H](O)C[C@@]21C,inactive
13,c1cnc2c(n1)CCCC2,inactive
14,Cc1ccc(S)cc1,inactive
15,CCCCCCOC(=O)C(C)C,inactive
16,CCC(C(=O)OCCN(CC)CC)c1ccccc1 (stereo not given),inactive
17,O=C(O)C(Cc1cc(I)c(O)c(I)c1)c1ccccc1 (stereo not given),inactive
18,C[C@@H]1C[C@H]2[C@@H]3CCC4=CC(=O)C=C[C@]4(C)[C@@]3(F)[C@@H](O)C[C@]2(C)[C@@]1(O)C(=O)CO,inactive
19,CC(=O)Oc1ccc2c(c1)CC[C@@H]1[C@@H]2CC[C@]2(C)[C@@H](O)CC[C@@H]12,inactive
20,CCCCCCCCCOC(C)=O,inactive

row,Compound,Potency
1,C=CCOC(=O)/C=C\C(=O)OCC=C,inactive
2,O=C(CS)OCCOC(=O)CS,inactive
3,CCCCCCCCCCCC[N+](C)(C)CC(=O)[O-],inactive
4,NC(=O)N(O)[C@@H]1C=C[C@H](Oc2cccc(Oc3ccc(F)cc3)c2)C1,inactive
5,CCOC(=O)c1ccccc1OC,inactive
6,CC(=O)Nc1ccc(N)cc1,inactive
7,CC(C)C(OC(=O)c1ccccc1)C(C)(C)COC(=O)c1ccccc1 (stereo not given),inactive
8,CCOC(=O)OCC,inactive
9,Cc1nc2ccccn2c(=O)c1CCN1CCC(C(=O)c2ccc(F)cc2)CC1,inactive
10,OCCSc1ccccc1,inactive
11,CCCC1C(CC)=CC(CC)=CN1c1ccccc1 (stereo not given),inactive
12,CC(=O)CC(c1ccc([N+](=O)[O-])cc1)c1c(O)c2ccccc2oc1=O (stereo not given),inactive
13,Cc1ccnc2ccccc12,inactive
14,COc1ccc([C@@H]2Sc3ccccc3NC(=O)[C@@H]2O)cc1,inactive
15,O=C(CCCCCCCCC#CI)Oc1ccccc1,inactive
16,O=C(O)c1snc(Cl)c1Cl,inactive
17,Brc1cc(-c2ccc(Br)c(Br)c2Br)cc(Br)c1Br,inactive
18,Cc1oncc1C(=O)Nc1ccc(C(F)(F)F)cc1,inactive
19,O=C(Nc1ccc([N+](=O)[O-])cc1)Nc1ccc([N+](=O)[O-])cc1,inactive
20,CCCCOC(=O)CCS,inactive
